Assay outcomes deposited in PubChem BioAssay by National Center for Advancing Translational Sciences (NCATS).
Sampled rows, rich in hits. Any-hit rate of the full collection: about 6%.
Bst PK mod: modulators of Bacillus stearothermophilus pyruvate kinase; purified pyruvate kinase, luminescence ATP production; ribose 5-phosphate activator present at AC10; Potency, µM; 51,000 compounds, 1.2% hits; in the data active means potency below about 11 µM; inconclusive means mostly about 12 µM to 25 µM;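 the screen sought inhibitors and activators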;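 further: scaled between full activation by ribose 5 phosphate and full inhibition by luteolin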
FLuc inh: firefly luciferase inhibition; P08659; purified firefly luciferase, luminescence, 8 min; Potency, µM (titrated, usually from 57.1 µM), without a hit: at the highest dose activity change, negative = inhibition, hits mostly inhibitors; 72,000 compounds, 2.2% hits; AID 411; further: nearly all actives have a fitted effect of over 40% in size
Target sequence (P08659 whole entry, looked up): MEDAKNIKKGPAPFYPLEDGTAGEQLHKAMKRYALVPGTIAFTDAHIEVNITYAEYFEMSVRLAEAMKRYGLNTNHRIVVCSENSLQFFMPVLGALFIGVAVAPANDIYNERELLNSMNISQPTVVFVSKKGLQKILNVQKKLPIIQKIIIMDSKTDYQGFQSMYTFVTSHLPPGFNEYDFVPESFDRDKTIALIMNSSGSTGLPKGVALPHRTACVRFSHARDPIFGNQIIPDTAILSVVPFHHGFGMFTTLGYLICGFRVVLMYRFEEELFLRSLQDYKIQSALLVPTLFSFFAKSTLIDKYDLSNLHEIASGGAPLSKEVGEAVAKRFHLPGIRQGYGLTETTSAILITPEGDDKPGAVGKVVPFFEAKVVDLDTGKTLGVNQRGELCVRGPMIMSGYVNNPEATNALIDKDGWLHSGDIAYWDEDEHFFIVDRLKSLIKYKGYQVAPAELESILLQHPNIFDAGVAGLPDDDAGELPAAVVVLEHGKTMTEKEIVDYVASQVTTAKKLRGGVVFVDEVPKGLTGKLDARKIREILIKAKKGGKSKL
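Substrate buffer containing 10 uM ATP (pH 7.2 imidazole, Mg2+, KCl, detergent, BSA) is dispensed, compound pinned in, then luciferase/luciferin detector mix added. After 8 min at ambient temperature, light output is measured.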
Pol III holo inh: inhibitors of bacterial DNA polymerase III holoenzyme. 71,000 compounds, 0.25% hits. reconstituted DNA polymerase III holoenzyme replication, biochemical. Potency, µM (doses to about 57.1 µM), inactives show top-dose activity change, negative = inhibition
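Reconstituted *E. coli* holoenzyme (0.35 nM Pol III, 1 nM beta, 154 nM SSB, 2 nM primase) was preincubated with compound for 15 min at RT. Synthesis on 1.4 nM ssM13Gori ran 35 min, then was stopped with PicoGreen/EDTA and read as dsDNA fluorescence.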
ERK AVP inh: vasopressin-driven ERK pathway inhibition. Potency, µM (series often up to 57.5 µM), without a hit: at the top dose activity, negative = inhibition, hits mostly inhibitors. HEK293-V1b, vasopressin-stimulated pERK AlphaScreen. 72,000 compounds, 0.99% hits; further: nearly all actives have a fitted effect of over 55% in size
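V1b-HEK293 cells; cpd 30 min 37C; 25 nM vasopressin 5 min; lyse 10 min; AlphaScreen beads 5 hr RT. Normalized to DMSO basal and 25 nM vasopressin; AC50 by Hill fit.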
Tau filament bind: binds recombinant human tau filaments; P10636; Potency, µM (series often up to 57.1 µM), without a hit: at the highest dose activity change, negative = inhibition; recombinant tau filaments, thioflavin S fluorescence, 15 h; filaments grown with octadecylsulfate alongside compound; 71,000 compounds, 2% hits;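 further: actives lower thioflavin S fluorescence by blocking filaments or displacing dye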
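ThS-based fibril read: tau 1 uM final, inducer ODS 30 uM final, 37 C for 15 h, ex 450/em 510 nm.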
ALOX15 inhib: inhibitors of human 15-lipoxygenase (ALOX15) | 74,000 compounds, 1.4% hits | purified 15hLO-1, xylenol orange hydroperoxide absorbance | Potency, µM (highest dose often 57.1 µM), without a hit: at the highest dose activity change, negative = inhibition, actives largely listed as inhibitors | P16050 | AID 887; further: nearly all actives have a fitted effect of over 55% in size
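40 nM 15hLO-1 + cpd, 15 min RT; start w/ 50 uM AA (final), 6 min RT; stop/detect w/ 200 uM XO + 300 uM Fe(II) in 50 mM H2SO4, 30 min; A573/A405. Buffer 25 mM Hepes pH 7.5, 0.01% Triton X-100. No-enzyme wells as negative control.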
Starred values were filed as active, the others as inactive; ! = not confirmed by another sample; [ ] = dose if it differs, or a comment. Unless noted, the call rests on the fitted dose curve; in most records, active means well fitted curve in the direction sought with a large enough effect; inconclusive means small, poorly fitted or top-dose-only effect, or another doubt; inactive means no such curve, though single readings can be large; an effect the other way counts as inactive or inconclusive. Unless noted, on the % scale 0 is the no-effect control and ±100 the full control effect; potency means the concentration at half of the fitted maximal effect.

How did O=C(CCCSc1nc(-c2ccco2)cc(C(F)(F)F)n1)Nc1ccc2c(c1)OCO2 do in these assays?
Bst PK mod: >57; FLuc inh: -1.9%; Pol III holo inh: -5.6%; ERK AVP inh: 5.5%; Tau filament bind: 25.1µM*; ALOX15 inhib: -14.0%

How did O=C(CN1c2cccc3cccc(c23)S1(=O)=O)NCc1ccc2c(c1)OCO2 do in these assays?
FLuc inh: -4.9%; Pol III holo inh: 7.7%[11.4 µM]; ERK AVP inh: -6.5%; Tau filament bind: 6.9%[11.4 µM]; ALOX15 inhib: -11.7%[11.4 µM]

What do the screens show for `N#Cc1c(/N=C/c2cccs2)sc2c1CCCCC2`?
Bst PK mod: 1.14*; FLuc inh: 2µM*; Pol III holo inh: 6.9%; ERK AVP inh: 15.8µM*; Tau filament bind: 12.6µM*; ALOX15 inhib: -9.7%

What do the screens show for `CCOCC(=O)Nc1nc2ccc(S(C)(=O)=O)cc2s1`?
Bst PK mod: >57; FLuc inh: -0.9%; Pol III holo inh: -6.0%; ERK AVP inh: -17.1%; Tau filament bind: -14.9%; ALOX15 inhib: 0.6%

What do the screens show for `COc1cc2cc(CN(Cc3nnnn3Cc3ccco3)C3CCCCC3)c(=O)[nH]c2cc1OC`?
Bst PK mod: >57; FLuc inh: -5.3%; Pol III holo inh: -14.9%; ERK AVP inh: -14.5%; Tau filament bind: 329.1%; ALOX15 inhib: 12.6µM*

Results for COc1cccc(Cn2c(=O)cnc3cnc(OC)nc32)c1 ?
FLuc inh: 1.1%[11.4 µM]; Pol III holo inh: 4.4%; ERK AVP inh: inconclusive; Tau filament bind: -12.2%; ALOX15 inhib: inconclusive

How did CCN(CC)c1ccc(NC(=O)Nc2ccc(C(C)=O)cc2)cc1 do in these assays?
Bst PK mod: >57; FLuc inh: 0.4%; Pol III holo inh: -5.1%; ERK AVP inh: -24.6%; Tau filament bind: inconclusive; ALOX15 inhib: -18.7%

What do the screens show for `O=C(O)c1ccc(CNCc2ccccc2)cc1`?
FLuc inh: 0.6%[11.4 µM]; Pol III holo inh: 2.0%[11.4 µM]; ERK AVP inh: -11.9%[11.5 µM]; Tau filament bind: 7.8%[11.4 µM]; ALOX15 inhib: 1.3%[11.4 µM]

Results for COC(=O)c1[nH]c2cc(OC)c(OC)cc2c1NC(=O)CN1CCN(Cc2ccccc2)CC1 ?
Bst PK mod: >57; FLuc inh: -0.6%; Pol III holo inh: 0.5%; ERK AVP inh: 10µM*; Tau filament bind: 46.3%; ALOX15 inhib: 8.6%

What do the screens show for `CCCCC[C@H](CC(=O)NO)C(=O)N[C@@H](C(=O)N1CCC[C@H]1CO)C(C)C`?
FLuc inh: -1.8%; Pol III holo inh: -1.5%; ERK AVP inh: 12.6%; Tau filament bind: 1.9%; ALOX15 inhib: -12.1%

Results for c1ccc(Cn2c(-c3ccco3)nc3nc4ccccc4nc32)cc1 ?
Bst PK mod: >57; FLuc inh: -24.6%; Pol III holo inh: -4.3%; ERK AVP inh: -11.8%; Tau filament bind: 7.94µM*; ALOX15 inhib: -17.8%

What do the screens show for `Cc1cnc(CNc2ncncc2-c2ccccc2C(F)(F)F)cn1`?
FLuc inh: 0.9%[2.29 µM]; Pol III holo inh: -6.5%; ERK AVP inh: -6.1%; Tau filament bind: -7.3%; ALOX15 inhib: inconclusive

What do the screens show for `CCOC(=O)c1cc2occc2n1CC(=O)N1CCOCC1`?
Bst PK mod: >57; FLuc inh: 0.8%; Pol III holo inh: -3.8%; ERK AVP inh: -9.2%; Tau filament bind: 0.8%; ALOX15 inhib: -20.3%

Results for N#CC1=C(N)N(c2ccccc2)C2=C(C(=O)CCC2)C1c1cccs1 (configuration not stated) ?
Bst PK mod: >57; FLuc inh: -5.5%; Pol III holo inh: -6.3%; ERK AVP inh: inconclusive; Tau filament bind: 20µM*; ALOX15 inhib: inconclusive

What do the screens show for `CCOC(=O)N1CCN(C(=O)Nc2ccc(Cl)cc2)CC1`?
Bst PK mod: >57; FLuc inh: -2.1%; Pol III holo inh: 0.2%; ERK AVP inh: 19.6%; Tau filament bind: -11.6%; ALOX15 inhib: -1.9%

What do the screens show for `O=C1CN(CC(=O)N2CCCCC2)c2ccccc2O1`?
Bst PK mod: >57; FLuc inh: -7.7%; Pol III holo inh: -3.6%; ERK AVP inh: -18.6%; Tau filament bind: 31.6µM*; ALOX15 inhib: inconclusive

Results for N#Cc1c(/N=C/N2CCOCC2)sc2c1CCCCC2 ?
FLuc inh: 12.6µM*; Pol III holo inh: 1.9%; ERK AVP inh: -19.2%; Tau filament bind: 1.9%; ALOX15 inhib: -7.1%

Results for O=C(Nc1ccc2nc(-c3cccs3)[nH]c2c1)c1cccs1 ?
Bst PK mod: 10.2*; FLuc inh: 12.6µM*; Pol III holo inh: -0.4%; ERK AVP inh: -20.6%; Tau filament bind: 75.9%; ALOX15 inhib: -10.4%

How did S=C(S)NCCCn1ccnc1 do in these assays?
FLuc inh: 0.3%[11.4 µM]; Pol III holo inh: -2.9%[11.4 µM]; ERK AVP inh: -9.1%[11.5 µM]; Tau filament bind: -1.5%[11.4 µM]; ALOX15 inhib: -9.0%[11.4 µM]

How did COc1ccc2nc3sc(C(=O)NCc4cccs4)c(N)c3cc2c1 do in these assays?
Bst PK mod: inactive; FLuc inh: -6.4%; Pol III holo inh: -9.7%; ERK AVP inh: inconclusive; Tau filament bind: inconclusive; ALOX15 inhib: 20µM*

How did Cc1ccc(C)c(OCc2nc(-c3cccnc3)no2)c1 do in these assays?
ALOX15 inhib: 5.2%

How did CC(=O)[C@@]1(O)CC[C@@H]2[C@@H]3CCC4=CC(=O)CC[C@@]4(C)[C@H]3CC[C@]21C do in these assays?
FLuc inh: -0.8%; Pol III holo inh: 21.9%; ERK AVP inh: 1.2%; Tau filament bind: -0.8%; ALOX15 inhib: -4.5%

Results for O=c1c(-c2cc(O)c(O)c(O)c2)coc2cc(O)c(O)c(O)c12 ?
ERK AVP inh: -3.9%; ALOX15 inhib: 10µM*

What do the screens show for `CCCCCCCCCCCC1=C(O)C(=O)C=C(O)C1=O`?
FLuc inh: -16.9%; Pol III holo inh: 6.31µM*!; ERK AVP inh: 46.3%; Tau filament bind: 3.16µM*; ALOX15 inhib: 5.01µM*

How did COc1ccc(-c2cnn(-c3ccccc3)c2N)cc1OC do in these assays?
FLuc inh: -3.5%; Pol III holo inh: -3.1%[11.4 µM]; ERK AVP inh: -8.7%; Tau filament bind: -16.6%[11.4 µM]; ALOX15 inhib: 7.6%[11.4 µM]

How did Nc1ccccc1C(=O)Nc1cccc(C(=O)O)c1 do in these assays?
FLuc inh: 25.1µM*; Pol III holo inh: -1.4%; ERK AVP inh: 10.1%; Tau filament bind: 16.5%; ALOX15 inhib: 10.2%

What do the screens show for `Cc1ccc(-c2cn3c(n2)CCCC3)cc1`?
Bst PK mod: >57; FLuc inh: -1.0%; Pol III holo inh: -2.2%; ERK AVP inh: -7.2%; Tau filament bind: 7.3%; ALOX15 inhib: 10.7%
